PubChem BioAssay AID489008 (National Center for Advancing Translational Sciences (NCATS), 2010)
Inconclusive results are not listed. The source made the active and inactive calls. The call rests on the fitted dose curve; in most records, active means well fitted inhibition curve with a large enough effect; inconclusive means small, poorly fitted or top-dose-only effect; inactive means flat fitted curve, though single readings scatter.

Molecular target: Ferritin light chain (Equus caballus) (UniProt P02791)
Sequence (P02791 2-175 limits assumed): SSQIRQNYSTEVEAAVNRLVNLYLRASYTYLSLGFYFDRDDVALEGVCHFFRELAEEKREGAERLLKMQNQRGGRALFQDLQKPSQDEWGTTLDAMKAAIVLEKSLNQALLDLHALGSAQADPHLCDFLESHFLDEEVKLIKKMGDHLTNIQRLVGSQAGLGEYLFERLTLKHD
Experiment: Confirmation Assay for Identification of Novel General Anesthetics; further: nearly all actives have a fitted effect of over 40% in size
Conditions: apoferritin 1-aminoanthracene fluorescence displacement
Procedure, shortened: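 Competitive displacement of profluorescent 1-aminoanthracene from 10 uM horse-spleen apoferritin in 50% saturated 1-AMA/PBS; 10 min RT, fluorescence Ex 380/Em 535. Normalized to free 1-AMA and complex; four-parameter Hill fit.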
Potency means the concentration at half of the fitted maximal effect.

Potency, active:
COc1ccccc1CC(=O)N1CCCc2ccccc21 31.6 µM
CCCNC(=O)OCCC12CC3CC(CC(C3)C1)C2 7.08 µM
Cc1ccc(C(=O)N2CCCc3ccccc32)c(F)c1F 22.4 µM
O=C(CO/N=C/c1ccc(OC(F)F)cc1)NC1CCCCCC1 11.2 µM
CCCNC(=O)c1csc2c1CCCCC2 28.2 µM
NS(=O)(=O)c1cccnc1Nc1cccc(C(F)(F)F)c1 10 µM
Cc1ccc(S(=O)(=O)NCCC2=CCCCC2)cc1C(N)=O 7.08 µM
CC(NC(=O)COC(=O)Cc1ccsc1)C1CC2CCC1C2 (centres undefined) 31.6 µM
CCCCCc1ccc(C2=NNC(=O)CC2)cc1 28.2 µM
NCCOc1ccc(C23CC4CC(CC(C4)C2)C3)cc1 11.2 µM
O=C(NCc1ccccc1)Nc1cccn(Cc2ccccc2)c1=O 8.91 µM
O=S(=O)(NCCc1ccccc1)c1ccc(Br)s1 31.6 µM
O=C(COC(=O)CC1CC2CCC1C2)NC(=O)NCc1ccco1 (centres undefined) 22.4 µM
Nc1ccc2nc(SCc3cccc(F)c3)sc2c1 28.2 µM
O=C(CCNc1cccc(Cl)c1)c1cccs1 17.8 µM
Cc1ccccc1Cn1nnc2sc3c(c2c1=O)CCCC3 15.8 µM
Oc1ccc(NCc2ccc(OCc3ccccc3Cl)cc2)cc1 17.8 µM
O=S(N1CCc2ccccc21)C12CC3CC(CC(C3)C1)C2 (centres undefined) 12.6 µM
COc1cccc(NC(=O)CN2C(=O)NC(C)(CCC(C)C)C2=O)c1 (centres undefined) 17.8 µM
Nc1ccc(Nc2ccccc2)c(Cl)c1 12.6 µM
CN(C(=O)c1cncc(Br)c1)C1C2CC3CC(C2)CC1C3 (centres undefined) 12.6 µM
COc1cccc(CNc2ccc(C)c(Cl)c2)c1 11.2 µM
O=C(COc1ccccc1Cl)N1CCCCCCC1 15.8 µM
Cc1cc(OC(C)C)c2c(-c3ccccc3)cc(=O)oc2c1 35.5 µM
CSC(=O)NC12CC3CC(CC(C)(C3)C1)C2 5.62 µM
Cc1cc(C)cc(NC(=O)N2CCCCCCC2)c1 6.31 µM
Nc1c(C(=O)NCc2ccccc2)nnn1Cc1cccc(Cl)c1 3.98 µM
CCC(CC)C(=O)OCC(=O)NC12CC3CC(CC(C3)C1)C2 10 µM
Cc1ccc(-c2ccc(=O)n(CC(=O)NCc3ccco3)n2)cc1 11.2 µM
CC(C)(C)c1ccc(OCCC(=O)NC2=NCCS2)cc1 20 µM
Nc1cc(N)nc(SCC(=O)N2CCc3ccccc32)n1 7.08 µM
Fc1cnc(Cl)nc1NC1CCCCC1 12.6 µM
NC(=O)COC(=O)CC12CC3CC(CC(C3)C1)C2 15.8 µM
CC1CCN(c2nc(-c3ccncc3)nc3ccccc23)CC1 39.8 µM
Cc1c(Br)cc(C(=O)N2CCCCCC2)c(C)c1C 17.8 µM
Cc1ccc(CN=C2Nc3ccccc3CS2)cc1 14.1 µM
O=C(CN1CCOCC1)Nc1ccc(C2CCCCC2)cc1 31.6 µM
ClC1(Cl)CC1CSc1nc2ccccc2[nH]1 (centres undefined) 15.8 µM
Fc1ccc(NCc2ccccc2F)cc1Cl 14.1 µM
